Measurements as given in PubChem BioAssay (EPA / NIEHS).
Inconclusive results are not listed. Activity calls are given as the source filed them. Rule for the calls, unless noted: active = hit-call score of the fitted dose curve at least 0.9, where 1 is the maximum; inconclusive = response in the unintended direction; inactive = score below 0.9.

Columns and labels:
[1] = ATG_TCF_b_cat_CIS: Attagene CIS-FACTORIAL HepG2 Assay for human T-Cell-Factor with beta-catenin (TCF/b-cat) (AID 2282965; active = hit-call score of the fitted dose curve at least 0.9, where 1 is the maximum; inactive = score below 0.9); details: HepG2 TCF/beta-catenin cis-reporter transcription, actives raise or lower the signal
How it was run: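 HepG2 cells transiently transfected with multiple cis-promoter-regulated reporter transcription units, so endogenous transcription factor activity is measured. Reporter mRNA read 24 hours after dosing by RT-PCR, fluorescent labelling and capillary electrophoresis; bidirectional fitting against DMSO.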

[2] = ATG_TAL_CIS: Attagene CIS-FACTORIAL HepG2 Assay for human TAL Basal Promoter (AID 2282966; active = hit-call score of the fitted dose curve at least 0.9, where 1 is the maximum; inactive = score below 0.9;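 note: background control endpoint measuring basal TAL promoter reporter mRNA not a specific factor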); details: HepG2 Attagene cis-factorial TAL promoter reporter; actives raise or lower the signal
How it was run: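 Transiently transfected HepG2 (cis-regulated reporter units), 24 h treatment, mRNA read by fluorescent CE after RT-PCR; bidirectional fit, DMSO baseline.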

[3] = ATG_TGFb_CIS: Attagene CIS-FACTORIAL HepG2 Assay for human Transforming Growth Factor (TGF) (AID 2282967; active = hit-call score of the fitted dose curve at least 0.9, where 1 is the maximum; inactive = score below 0.9); details: HepG2 Attagene CIS TGFb reporter, mRNA transcription; actives raise or lower the signal
How it was run: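 Cells were dosed for 24 hours, after which total RNA was reverse-transcribed and reporter sequences amplified, labeled and sized by capillary electrophoresis. Activity was fitted in both directions against DMSO.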

[4] = ATG_VDRE_CIS: Attagene CIS-FACTORIAL HepG2 Assay for human Vitamin D Receptor Element (VDRE) (AID 2282968; active = hit-call score of the fitted dose curve at least 0.9, where 1 is the maximum; inactive = score below 0.9); details: HepG2 VDRE cis-reporter transcription, actives raise or lower the signal
How it was run: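 Transfected HepG2 reporter cells, chemical treatment 24 h. RNA isolated, cDNA amplified with reporter-specific primers, products analysed by capillary electrophoresis. Endpoint fitted in both directions versus DMSO.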

[5] = target: Nuclear receptor subfamily 1 group I member 3 (Homo sapiens) (UniProt Q14994); experiment: ATG_CAR_TRANS: Attagene TRANS-FACTORIAL HepG2 Assay for human Constitutive Androstane Receptor (CAR) (AID 2282969); details: HepG2 Attagene TRANS-FACTORIAL CAR reporter;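 note: activators raise reporter mRNA above DMSO so AC50 marks induction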
How it was run: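 Steps: transient transfection of HepG2 with multiple GAL4-UAS reporter units; 24 h compound incubation; RNA isolation, RT-PCR, 6-FAM primer extension, HpaI digest; capillary electrophoresis. Gain-of-signal relative to DMSO negative control.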

[6] = target: Estrogen receptor (Homo sapiens) (UniProt P03372); experiment: ATG_ERa_TRANS: Attagene TRANS-FACTORIAL HepG2 Assay for human Estrogen Receptor alpha (ERa) (AID 2282970); details: HepG2 Attagene TRANS ERa GAL4 reporter, mRNA
How it was run: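 One of 30 multiplexed endpoints from a HepG2 TRANS system, this one reports ERa-Gal4-driven reporter mRNA. Transcripts were quantified 24 hours post-dosing by fluorescent RT-PCR and capillary electrophoresis, with activity scored as induction over DMSO.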

[7] = target: X-box-binding protein 1 (Homo sapiens) (UniProt P17861); experiment: ATG_Xbp1_CIS: Attagene CIS-FACTORIAL HepG2 Assay for human X-box Binding Protein 1 (XBP1) (AID 2282972; active = hit-call score of the fitted dose curve at least 0.9, where 1 is the maximum; inactive = score below 0.9); details: HepG2 XBP1 cis-element reporter, Attagene multiplex; actives raise or lower the signal
How it was run: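 Reporter transcripts were quantified by RT-PCR with fluorescent primer extension and capillary electrophoresis after 24 h chemical exposure. Cells: transiently transfected HepG2 carrying cis-regulated reporter constructs; data fitted bidirectionally relative to DMSO.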

[8] = ATG_M_19_TRANS: Attagene TRANS-FACTORIAL HepG2 Assay for M19 Transcription Factor (Internal Marker) (AID 2282974); details: HepG2 Attagene TRANS-FACTORIAL M19 internal marker reporter
How it was run: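 Using RT-PCR and capillary electrophoresis, reporter mRNA from transiently transfected human HepG2 cells was quantified following 24 h exposure; activity was fitted in the positive direction against DMSO.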

[9] = ATG_GAL4_TRANS: Attagene TRANS-FACTORIAL HepG2 Assay for GAL4 (Internal Marker) (AID 2282976); details: HepG2 Attagene TRANS GAL4 internal marker reporter
How it was run: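 HepG2 cells transiently transfected with multiplexed GAL4-UAS reporter constructs were dosed for 24 h. Reporter mRNA was measured by RT-PCR, 6-FAM primer extension, HpaI digestion and capillary electrophoresis, and gain of signal was fitted relative to DMSO.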

[10] = target: Bile acid receptor (Homo sapiens) (UniProt Q96RI1); experiment: ATG_FXR_TRANS: Attagene TRANS-FACTORIAL HepG2 Assay for Farnesoid X Receptor (FXR) (AID 2282979); details: HepG2 Attagene TRANS FXR-GAL4 reporter transcription;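 note: hits raise reporter mRNA above DMSO so AC50 marks FXR activation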
How it was run: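 HepG2 cells transiently transfected with reporter constructs in which a chimeric FXR-GAL4 protein drives a GAL4-UAS reporter; 24 h compound exposure. Reporter mRNA measured by RT-PCR, FAM labelling, HpaI digestion and capillary electrophoresis; gain-of-signal versus DMSO.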

[11] = target: Oxysterols receptor LXR-beta (Homo sapiens) (UniProt P55055); experiment: ATG_LXRb_TRANS: Attagene TRANS-FACTORIAL HepG2 Assay for human Liver X Receptor beta (LXRb) (AID 2282981); details: HepG2 Attagene TRANS GAL4-LXRb reporter, mRNA
How it was run: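 Liver-derived HepG2 cells transfected with Gal4-responsive reporters were dosed for 24 h. Activation was scored as rise in reporter mRNA, by RT-PCR and capillary electrophoresis, above DMSO baseline.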

[12] = ATG_M_32_TRANS: Attagene TRANS-FACTORIAL HepG2 Assay for M32 Transcription Factor (Internal Marker) (AID 2282984); details: HepG2 Attagene TRANS M32 internal marker reporter;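 note: transcript level of a background control reporter unit measured by RT-PCR and capillary electrophoresis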
How it was run: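 Fluorescence-detected mRNA induction, HepG2 liver cells, 24 h after dosing. Multiple GAL4-UAS reporter units introduced by transient transfection; background-control endpoint analysed for gain of signal against DMSO.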

[13] = target: Transcriptional activator Myb (Homo sapiens) (UniProt P10242); experiment: ATG_Myb_CIS: Attagene CIS-FACTORIAL HepG2 Assay for human Myeloblastosis (Myb) Proto-Oncogene Transcription Factor (AID 2282986; active = hit-call score of the fitted dose curve at least 0.9, where 1 is the maximum; inactive = score below 0.9); details: HepG2 Attagene CIS-FACTORIAL Myb reporter transcription; actives raise or lower the signal
How it was run: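 In this HepG2 transient-transfection format, cis-regulated reporter mRNA is quantified 24 h post-dosing by RT-PCR with capillary electrophoresis, fitted bidirectionally to DMSO baseline.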

[14] = target: Hepatocyte nuclear factor 4-alpha (Homo sapiens) (UniProt P41235); experiment: ATG_HNF4a_TRANS: Attagene TRANS-FACTORIAL HepG2 Assay for human Hepatocyte Nuclear Factor 4 alpha (HNF4a) (AID 2282982); details: HepG2 HNF4a transactivation reporter, mRNA readout
How it was run: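 Using HepG2 liver cells transfected with GAL4-UAS reporter units, chemical-induced mRNA increases were assessed after 24 hours. Fluorescent RT-PCR fragments were separated by capillary electrophoresis and compared with DMSO negative controls.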

[15] = ATG_M_06_TRANS: Attagene TRANS-FACTORIAL HepG2 Assay for M06 Transcription Factor (Internal Marker) (AID 2282983); details: HepG2 Attagene TRANS M06 internal marker reporter;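 note: reporter transcript level by RT-PCR then capillary electrophoresis fluorescence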
How it was run: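 In this multiplexed HepG2 system, compounds are incubated 24 h with cells carrying GAL4-UAS reporter units. Reporter RNA is amplified and resolved by capillary electrophoresis, and induction is scored against DMSO.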

[16] = target: Glucocorticoid receptor (Homo sapiens) (UniProt P04150); experiment: ATG_GR_TRANS: Attagene TRANS-FACTORIAL HepG2 Assay for human Glucocorticoid Receptor (GR) (AID 2282978); details: HepG2 Attagene TRANS GR reporter, mRNA transcription;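 note: activators score as hits since higher reporter transcript over DMSO is fitted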
How it was run: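 Exogenous NR-GAL4 fusion activity was assessed through induced GAL4-UAS reporter transcripts in transfected human HepG2 cells, quantified after 24 h by RT-PCR and fluorescent capillary electrophoresis with DMSO as baseline.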

[17] = target: Oxysterols receptor LXR-alpha (Homo sapiens) (UniProt Q13133); experiment: ATG_LXRa_TRANS: Attagene TRANS-FACTORIAL HepG2 Assay for human Liver X Receptor alpha (LXRa) (AID 2282980); details: HepG2 Attagene TRANS reporter, LXRa transactivation
How it was run: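 HepG2 cells were transiently transfected with multiplexed reporter units driven by chimeric LXRa–GAL4 fusion proteins, then dosed for 24 h. Reporter mRNA was quantified by RT-PCR, fluorescent labelling and capillary electrophoresis; gain of signal fitted against DMSO baseline.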

[18] = target: Nuclear receptor subfamily 4 group A member 2 (Homo sapiens) (UniProt P43354); experiment: ATG_NURR1_TRANS: Attagene TRANS-FACTORIAL HepG2 Assay for human Nuclear Receptor Related Protein 1 (NURR1) (AID 2282985); details: HepG2 Attagene TRANS reporter, mRNA readout
How it was run: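 Chimeric NR-Gal4 proteins were expressed in human HepG2 cells bearing GAL4-UAS reporter units, and induced reporter mRNA was quantified 24 h post-dosing by RT-PCR and capillary electrophoresis.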

[19] = target: Steroid hormone receptor ERR1 (Homo sapiens) (UniProt P11474); experiment: ATG_ERRa_TRANS: Attagene TRANS-FACTORIAL HepG2 Assay for human Estrogen-Related Receptor alpha (ERRa) (AID 2282971); details: HepG2 Attagene TRANS reporter, ERRa transactivation
How it was run: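 HepG2 cells transiently transfected with multiplexed GAL4-UAS reporter units reading chimeric ERRa-Gal4 activity; 24 h compound exposure. Reporter mRNA measured by RT-PCR, 6-FAM labelling, HpaI digest and capillary electrophoresis; gain of signal fitted versus DMSO baseline.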

[20] = target: Estrogen-related receptor gamma (Homo sapiens) (UniProt P62508); experiment: ATG_ERRg_TRANS: Attagene TRANS-FACTORIAL HepG2 Assay for human Estrogen-Related Receptor gamma (ERRg) (AID 2282977); details: HepG2 Attagene TRANS reporter, ERRg transactivation;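 note: hits increase reporter signal over DMSO so potencies reflect activators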
How it was run: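 Readout: fluorescent reporter-mRNA fragments resolved by capillary electrophoresis after RT-PCR and HpaI cut. Cells: transiently transfected HepG2 carrying GAL4-UAS reporters driven by exogenous NR-Gal4 chimeras, dosed 24 h. Activity fitted upward relative to DMSO baseline.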

Measured: AC50

Sequence of Oxysterols receptor LXR-alpha (Homo sapiens) (Q13133 whole entry, looked up, the tested form may be a part): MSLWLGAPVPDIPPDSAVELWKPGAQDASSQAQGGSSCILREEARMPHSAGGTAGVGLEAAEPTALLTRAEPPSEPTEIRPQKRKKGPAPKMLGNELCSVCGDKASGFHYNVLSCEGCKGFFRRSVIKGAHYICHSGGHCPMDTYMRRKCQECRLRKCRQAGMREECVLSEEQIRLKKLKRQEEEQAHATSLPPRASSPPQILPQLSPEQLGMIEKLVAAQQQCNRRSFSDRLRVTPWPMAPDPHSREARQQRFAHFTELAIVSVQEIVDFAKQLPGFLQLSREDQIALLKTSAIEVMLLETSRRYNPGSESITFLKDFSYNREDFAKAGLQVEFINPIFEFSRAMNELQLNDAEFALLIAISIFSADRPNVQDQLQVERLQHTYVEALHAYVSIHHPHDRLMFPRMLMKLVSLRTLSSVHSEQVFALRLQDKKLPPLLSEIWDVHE
Sequence of Hepatocyte nuclear factor 4-alpha (Homo sapiens) (P41235 whole entry, looked up, the tested form may be a part): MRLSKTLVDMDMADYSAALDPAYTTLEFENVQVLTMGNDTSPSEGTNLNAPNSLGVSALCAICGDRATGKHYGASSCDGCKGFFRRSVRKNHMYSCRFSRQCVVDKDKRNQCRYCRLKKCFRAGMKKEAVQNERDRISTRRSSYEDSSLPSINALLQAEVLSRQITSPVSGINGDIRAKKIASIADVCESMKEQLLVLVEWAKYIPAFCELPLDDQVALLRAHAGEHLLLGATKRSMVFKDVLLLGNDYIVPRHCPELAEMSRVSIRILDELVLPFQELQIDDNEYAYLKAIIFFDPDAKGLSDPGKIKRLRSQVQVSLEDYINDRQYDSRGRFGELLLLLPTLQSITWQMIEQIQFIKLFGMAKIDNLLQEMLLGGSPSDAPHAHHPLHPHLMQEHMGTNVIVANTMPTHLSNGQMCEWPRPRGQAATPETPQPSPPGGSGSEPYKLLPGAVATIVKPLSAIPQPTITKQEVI
Sequence of Estrogen receptor (Homo sapiens) (P03372 whole entry, looked up, the tested form may be a part): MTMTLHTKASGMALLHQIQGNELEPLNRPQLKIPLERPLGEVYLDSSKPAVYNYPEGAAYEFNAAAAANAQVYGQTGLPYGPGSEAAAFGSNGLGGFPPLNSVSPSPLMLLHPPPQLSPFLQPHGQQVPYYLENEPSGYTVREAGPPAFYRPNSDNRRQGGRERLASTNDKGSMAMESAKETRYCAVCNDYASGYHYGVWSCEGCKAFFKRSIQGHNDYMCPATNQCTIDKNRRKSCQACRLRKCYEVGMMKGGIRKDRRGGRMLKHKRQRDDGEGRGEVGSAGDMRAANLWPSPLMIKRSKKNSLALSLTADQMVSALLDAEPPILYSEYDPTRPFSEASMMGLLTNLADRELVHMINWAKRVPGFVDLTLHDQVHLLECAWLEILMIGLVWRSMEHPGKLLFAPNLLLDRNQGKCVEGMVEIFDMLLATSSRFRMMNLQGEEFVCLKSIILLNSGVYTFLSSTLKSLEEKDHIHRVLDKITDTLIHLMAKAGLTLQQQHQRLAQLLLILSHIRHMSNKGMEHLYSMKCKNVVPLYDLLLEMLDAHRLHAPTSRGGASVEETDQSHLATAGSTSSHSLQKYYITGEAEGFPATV
Sequence of X-box-binding protein 1 (Homo sapiens) (P17861 whole entry, looked up): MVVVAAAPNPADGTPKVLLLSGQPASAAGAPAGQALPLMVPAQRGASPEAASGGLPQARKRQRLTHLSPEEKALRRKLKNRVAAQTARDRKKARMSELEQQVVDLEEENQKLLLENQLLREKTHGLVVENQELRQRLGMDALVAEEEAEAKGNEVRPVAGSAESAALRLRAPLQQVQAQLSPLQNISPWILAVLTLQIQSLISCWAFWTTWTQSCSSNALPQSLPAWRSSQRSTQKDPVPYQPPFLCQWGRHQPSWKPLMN
Sequence of Transcriptional activator Myb (Homo sapiens) (P10242 whole entry, looked up): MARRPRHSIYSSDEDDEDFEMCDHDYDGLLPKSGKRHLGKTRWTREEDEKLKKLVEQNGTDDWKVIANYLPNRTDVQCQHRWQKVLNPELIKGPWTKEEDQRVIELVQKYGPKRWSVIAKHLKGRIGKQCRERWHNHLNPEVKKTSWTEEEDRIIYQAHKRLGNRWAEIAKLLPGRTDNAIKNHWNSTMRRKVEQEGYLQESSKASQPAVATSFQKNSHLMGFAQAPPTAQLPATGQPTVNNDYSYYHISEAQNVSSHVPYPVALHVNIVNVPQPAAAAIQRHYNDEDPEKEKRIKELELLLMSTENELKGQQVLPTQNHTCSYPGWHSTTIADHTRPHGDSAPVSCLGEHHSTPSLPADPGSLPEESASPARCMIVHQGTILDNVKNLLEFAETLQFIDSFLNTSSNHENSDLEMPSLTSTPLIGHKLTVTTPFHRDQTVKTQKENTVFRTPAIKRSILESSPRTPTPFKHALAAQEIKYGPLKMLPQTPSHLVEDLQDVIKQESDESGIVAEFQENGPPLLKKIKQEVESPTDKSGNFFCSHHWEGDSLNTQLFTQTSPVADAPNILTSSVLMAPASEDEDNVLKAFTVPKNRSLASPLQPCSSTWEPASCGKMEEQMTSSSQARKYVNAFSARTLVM
Sequence of Nuclear receptor subfamily 1 group I member 3 (Homo sapiens) (Q14994 whole entry, looked up, the tested form may be a part): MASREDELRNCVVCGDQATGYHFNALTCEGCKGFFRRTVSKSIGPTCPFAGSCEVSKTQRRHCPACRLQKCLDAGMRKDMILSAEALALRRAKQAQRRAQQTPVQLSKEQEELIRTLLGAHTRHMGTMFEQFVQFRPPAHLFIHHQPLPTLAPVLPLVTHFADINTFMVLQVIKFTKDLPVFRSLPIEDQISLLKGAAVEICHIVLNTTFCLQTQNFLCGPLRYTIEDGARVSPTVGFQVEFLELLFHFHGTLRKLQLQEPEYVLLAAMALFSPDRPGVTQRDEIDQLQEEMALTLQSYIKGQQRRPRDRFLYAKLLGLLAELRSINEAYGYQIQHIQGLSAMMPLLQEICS
Sequence of Oxysterols receptor LXR-beta (Homo sapiens) (P55055 whole entry, looked up, the tested form may be a part): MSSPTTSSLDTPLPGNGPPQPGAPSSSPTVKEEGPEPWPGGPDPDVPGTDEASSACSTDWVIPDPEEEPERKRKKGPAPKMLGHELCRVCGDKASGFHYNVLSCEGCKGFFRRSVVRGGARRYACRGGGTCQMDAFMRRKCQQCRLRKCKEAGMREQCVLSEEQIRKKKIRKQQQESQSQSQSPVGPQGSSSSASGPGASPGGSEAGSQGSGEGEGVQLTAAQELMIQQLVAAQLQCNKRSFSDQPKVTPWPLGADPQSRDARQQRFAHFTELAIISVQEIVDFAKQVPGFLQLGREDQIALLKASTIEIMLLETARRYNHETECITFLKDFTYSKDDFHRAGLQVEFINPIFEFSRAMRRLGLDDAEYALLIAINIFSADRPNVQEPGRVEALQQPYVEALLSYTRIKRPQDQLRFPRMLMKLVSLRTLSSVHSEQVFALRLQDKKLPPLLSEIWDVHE
Sequence of Bile acid receptor (Homo sapiens) (Q96RI1 whole entry, looked up, the tested form may be a part): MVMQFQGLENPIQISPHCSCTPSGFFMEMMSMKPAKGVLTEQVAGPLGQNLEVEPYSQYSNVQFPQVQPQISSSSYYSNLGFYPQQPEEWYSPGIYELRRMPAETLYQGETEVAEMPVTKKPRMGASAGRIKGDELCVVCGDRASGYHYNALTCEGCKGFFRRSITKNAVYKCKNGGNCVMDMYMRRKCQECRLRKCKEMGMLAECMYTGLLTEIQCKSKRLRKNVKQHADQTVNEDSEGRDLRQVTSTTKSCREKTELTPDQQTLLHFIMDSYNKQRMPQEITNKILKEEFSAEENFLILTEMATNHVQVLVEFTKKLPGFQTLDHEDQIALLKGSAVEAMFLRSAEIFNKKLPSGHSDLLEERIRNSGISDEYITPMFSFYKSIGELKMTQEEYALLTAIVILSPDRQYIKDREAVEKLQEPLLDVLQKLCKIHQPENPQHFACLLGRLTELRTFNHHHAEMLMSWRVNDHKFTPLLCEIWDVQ
Sequence of Estrogen-related receptor gamma (Homo sapiens) (P62508 whole entry, looked up, the tested form may be a part): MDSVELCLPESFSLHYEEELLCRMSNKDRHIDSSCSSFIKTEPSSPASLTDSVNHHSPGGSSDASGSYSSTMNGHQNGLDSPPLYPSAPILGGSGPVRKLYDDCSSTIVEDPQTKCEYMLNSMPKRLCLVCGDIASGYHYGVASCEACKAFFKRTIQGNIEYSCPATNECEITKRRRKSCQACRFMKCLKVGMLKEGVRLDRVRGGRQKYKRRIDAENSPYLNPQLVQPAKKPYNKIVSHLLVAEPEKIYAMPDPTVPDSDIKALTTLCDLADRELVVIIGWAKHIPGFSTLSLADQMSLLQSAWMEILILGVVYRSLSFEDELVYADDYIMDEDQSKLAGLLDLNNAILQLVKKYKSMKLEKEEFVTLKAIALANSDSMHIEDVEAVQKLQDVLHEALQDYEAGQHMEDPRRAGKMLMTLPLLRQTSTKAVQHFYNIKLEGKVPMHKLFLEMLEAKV
Sequence of Glucocorticoid receptor (Homo sapiens) (P04150 whole entry, looked up, the tested form may be a part): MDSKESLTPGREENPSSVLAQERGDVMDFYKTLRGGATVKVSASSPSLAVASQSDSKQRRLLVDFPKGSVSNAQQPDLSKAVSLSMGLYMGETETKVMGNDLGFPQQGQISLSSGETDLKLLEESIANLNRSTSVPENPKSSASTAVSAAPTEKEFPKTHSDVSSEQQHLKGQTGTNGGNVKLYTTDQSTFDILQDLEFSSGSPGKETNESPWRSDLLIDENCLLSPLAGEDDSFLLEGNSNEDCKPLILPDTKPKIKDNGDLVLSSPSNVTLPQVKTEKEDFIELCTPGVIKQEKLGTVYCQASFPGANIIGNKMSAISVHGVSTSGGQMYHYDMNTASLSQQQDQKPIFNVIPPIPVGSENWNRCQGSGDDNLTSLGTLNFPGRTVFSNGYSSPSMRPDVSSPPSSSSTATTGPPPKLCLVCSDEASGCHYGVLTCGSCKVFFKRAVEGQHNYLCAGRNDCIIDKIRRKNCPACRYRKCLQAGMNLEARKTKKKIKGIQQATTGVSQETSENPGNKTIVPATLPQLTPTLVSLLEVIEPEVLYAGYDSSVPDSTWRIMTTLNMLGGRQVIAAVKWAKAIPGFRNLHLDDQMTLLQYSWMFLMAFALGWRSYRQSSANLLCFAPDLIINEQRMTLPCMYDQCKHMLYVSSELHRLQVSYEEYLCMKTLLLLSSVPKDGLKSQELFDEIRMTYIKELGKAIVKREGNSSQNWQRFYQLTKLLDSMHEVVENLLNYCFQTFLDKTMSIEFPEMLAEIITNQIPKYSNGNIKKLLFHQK

CCC(=O)OCCc1ccccc1
not listed: [14] | [15] | [16] | [17] | [18] | [19] | [20]
inactive: all other assays above

CNC(=S)NC
active: [6] 25.9 µM
not listed: [9] | [12] | [16] | [17] | [18] | [19] | [20]
inactive: all other assays above

CCN(CC)c1ccc2c(C)cc(=O)oc2c1
active: [4] 9.28 µM | [6] 25.4 µM | [17] 26.2 µM
not listed: [9] | [14] | [15] | [19] | [20]
inactive: all other assays above

Nc1ccc(S(=O)(=O)Nc2nccs2)cc1
not listed: [5] | [10] | [18]
inactive: all other assays above

CCCCCCOC(=O)c1ccccc1
inactive: [1] | [2] | [3] | [4] | [5] | [6] | [7] | [8] | [14] | [15] | [13]
